“And” between values parts separate entries of the source, which are not always exact repeats. Identical values can stand only once. The whole screen tested about 5,500 compounds, of which about 2,000 (36%) were called active. Not shown: some 18% with an inconclusive outcome. Rule as the data show it: active = normalized growth mostly below about 0.91 (no sharp cut-off); inconclusive = no clear call, values can overlap the other calls; inactive = mostly above about 0.92. The list shows a part of the results.
Assay: chemical genetic growth profiling, strain panel (AID 1159580);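 also: tested at 20 µM; growth read once vehicle control cultures reached saturation at 30 °C; 1 = growth at the plate median or of vehicle wells; lower values mean less growth of the strain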
Conditions: S. cerevisiae deletion strains, growth OD

Measured: normalized growth

COc1ccc(C2C(=O)c3ccccc3C2=O)cc1
inactive: locus YAL013W, strain DEP1, active compounds read low 0.997 | locus YAL021C, strain ccr4, active compounds read low 1.01 | locus YAL026C, strain drs2, active compounds read low 0.983 | locus YAL030W, strain snc1, active compounds read low 1 | locus YBL061C, strain skt5, active compounds read low 1.01 | locus YBR009C, strain hhf1, active compounds read low 0.998 | locus YBR021W, strain FUR4, active compounds read low 1.01 | locus YBR023C, strain chs3, active compounds read low 1.01 | locus YBR171W, strain sec66, active compounds read low 0.978 | locus YBR229C, strain ROT2, active compounds read low 1 | locus YBR231C, strain swc5, active compounds read low 1.02 | locus YBR279W, strain paf1, active compounds read low 1.01 | locus YCL011C, strain gbp2, active compounds read low 0.979 | locus YCL016C, strain dcc1, active compounds read low 1.03 | locus YCL029C, strain bik1, active compounds read low 0.983 | locus YCL069W, strain vba3, active compounds read low 0.986 | locus YCR088W, strain abp1, active compounds read low 0.999 | locus YDL005C, strain med2, active compounds read low 1.02 | locus YDL035C, strain GPR1, active compounds read low 1.01 | locus YDL040C, strain nat1, active compounds read low 1.02 | locus YDL074C, strain BRE1, active compounds read low 0.994 | locus YDL101C, strain DUN1, active compounds read low 1 | locus YDL185W, strain tfp1, active compounds read low 0.921 | locus YDL192W, strain arf1, active compounds read low 0.988 | locus YDR001C, strain nth1, active compounds read low 0.964 | locus YDR069C, strain doa4, active compounds read low 1.01 | locus YDR101C, strain arx1, active compounds read low 1.03 | locus YDR137W, strain rgp1, active compounds read low 0.978 | locus YDR150W, strain NUM1, active compounds read low 0.988 | locus YDR159W, strain sac3, active compounds read low 1.01 | locus YDR162C, strain NBP2, active compounds read low 1.02 | locus YDR195W, strain ref2 1.09 | locus YDR297W, strain sur2, active compounds read low 0.993 | locus YDR318W, strain mcm21, active compounds read low 0.993 | locus YDR334W, strain swr1, active compounds read low 0.983 | locus YDR335W, strain msn5, active compounds read low 1.02 | locus YDR388W, active compounds read low 1.01 | locus YDR392W, strain spt3, active compounds read low 1.02 | locus YDR502C, strain sam2, active compounds read low 0.998 | locus YEL003W, strain gim4, active compounds read low 0.993 | locus YEL037C, strain rad23, active compounds read low 0.994 | locus YEL061C, strain CIN8 (second series), active compounds read low 0.975 | locus YEL061C, strain CIN8, active compounds read low 0.98 | locus YER015W, strain faa2, active compounds read low 1.01 | locus YER016W, strain bim1, active compounds read low 0.995 | locus YER110C, active compounds read low 0.985 | locus YER111C, strain swi4, active compounds read low 0.994 | locus YER155C, strain BEM2 (second series), active compounds read low 0.993 | locus YER155C, strain BEM2, active compounds read low 0.998 | locus YER167W, strain BCK2, active compounds read low 1 | locus YFR010W, strain ubp6, active compounds read low 1.02 | locus YGL078C, strain dbp3, active compounds read low 0.99 | locus YGL086W, strain mad1, active compounds read low 1.01 | locus YGL167C, strain pmr1, active compounds read low 1 | locus YGL173C, strain kem1, active compounds read low 1.02 | locus YGL227W, strain vid30, active compounds read low 0.974 | locus YGL240W, strain doc1, active compounds read low 1.02 | locus YGL248W, strain PDE1, active compounds read low 1 | locus YGL253W, strain hxk2, active compounds read low 1.01 | locus YGR078C, strain PAC10, active compounds read low 0.998 | locus YGR135W, strain pre9, active compounds read low 0.963 | locus YGR252W, strain gcn5, active compounds read low 0.956 | locus YHR013C, strain ard1, active compounds read low 1.02 | locus YHR027C, strain rpn1, active compounds read low 1.01 | locus YHR030C, strain SLT2, active compounds read low 0.977 and 0.898 | locus YHR079C, strain IRE1 (second series), active compounds read low 0.991 | locus YHR079C, strain IRE1, active compounds read low 0.857 | locus YHR094C, strain hxt1, active compounds read low 0.999 | locus YHR129C, strain ARP1, active compounds read low 1.01 | locus YHR142W, strain chs7, active compounds read low 1.02 | locus YHR200W, strain rpn10, active compounds read low 0.995 | locus YIL066C, strain RNR3, active compounds read low 0.996 | locus YIL073C, strain SPO22, active compounds read low 0.977 | locus YIL125W, strain kgd1, active compounds read low 0.997 | locus YIR030C, strain dcg1, active compounds read low 0.987 | locus YJL092W, strain hpr5, active compounds read low 0.969 | locus YJL095W, strain BCK1 (second series), active compounds read low 0.981 | locus YJL095W, strain BCK1, active compounds read low 1 and 0.908 | locus YJL115W, strain asf1, active compounds read low 0.998 | locus YJL129C, strain trk1, active compounds read low 1.02 | locus YJL134W, strain LCB3, active compounds read low 1 | locus YJL154C, strain vps35, active compounds read low 0.99 | locus YJL164C, strain tpk1, active compounds read low 0.999 | locus YJL166W, strain qcr8, active compounds read low 1.01 | locus YJL168C, strain set2, active compounds read low 1.02 | locus YJL187C, strain SWE1 (second series), active compounds read low 0.998 | locus YJR043C, strain POL32, active compounds read low 1

Reference: PubChem BioAssay AID1159580 (chemical genetic matrix, 2015)
